Test results reported in PubChem BioAssay (Tox21).
Inconclusive results are not listed. The source made the active and inactive calls. Unless noted, calls come from the whole dose curve; as a rule, active = well fitted curve in the direction sought with a large enough effect in the repeat runs; inconclusive = weak or mixed curves; inactive = no such curve, though single readings can be large; an effect the other way counts as inactive or inconclusive.

Experiments:
[1] = Human pregnane X receptor (PXR) small molecule agonists, qHTS cell viability counter screen (AID 1346977); note: nearly all actives have a fitted effect of over 50% in size
Procedure, shortened: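 PXR-Luc HepG2 cells (2,000/well, 5% charcoal-stripped FBS) preincubated 5 hr, then exposed to compounds 24 hr at 37 C. Viability read in the same wells by CellTiter-Fluor fluorescence, reagent added at 23 hr, 1 hr incubation.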

[2] = Caspase-3/7 induction in HepG2 cells by small molecules, qHTS assay (AID 1346978); note: nearly all actives have a fitted effect of over 15% in size
Procedure, shortened: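 Wild-type HepG2 cells (2,000/well) were settled 5 h at 37 C, 5% CO2, then exposed to compounds in DMSO for 17 h. Caspase-3/7 activity was read by luminescence 30 min after adding Caspase-Glo 3/7 reagent at room temperature.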

[3] = Caspase-3/7 induction in CHO-K1 cells by small molecules, qHTS assay (AID 1346980); note: nearly all actives have a fitted effect of over 15% in size
Procedure, shortened: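 Wild-type cells were seeded at 1,500 per well and settled 5 hr at 37 C, 5% CO2, then exposed to DMSO-dissolved compounds for 17 hr. Caspase-Glo 3/7 reagent was added, and luminescence was read after 30min at room temperature.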

[4] = Caspase-3/7 induction in HepG2 cells by small molecules, qHTS cell viability counter screen (AID 1346981); note: series mostly up to about 92 µM; nearly all actives have a fitted effect of over 30% in size
Procedure, shortened: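 Treatment of HepG2 cells with DMSO-delivered compounds ran 16 hr at 37 C following a 5-hr pre-incubation of 2,000 cells/well. CellTiter-Fluor fluorescence, read after 1 hr, served as the viability measure in a qHTS format.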

[5] = biological target: Nuclear receptor subfamily 1 group I member 2 (Homo sapiens) (UniProt O75469); assay: Human pregnane X receptor (PXR) small molecule agonists, qHTS assay (AID 1346982); note: nearly all actives have a fitted effect of over 35% in size
Procedure, shortened: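 Stable HepG2 line reporting PXR-mediated CYP3A4 expression via luciferase. Treatment: 24 hr with compounds in DMSO at 37 C. Detection: ONE-Glo luminescence.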

[6] = biological target: Acetylcholinesterase (Homo sapiens) (UniProt P22303); assay: Acetylcholinesterase (AChE) small molecule antagonists: colormetric cell-based qHTS assay (AID 1347395; calls by dose curve; note: nearly all actives have a fitted effect of over 30% in size)
Procedure, shortened: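 SH-SY5Y cells attached overnight, exposed to compound 30 min at 37 C, then given DTNB/acetylthiocholine; after 90 min at 37 C, colorimetric thiocholine read gives cellular AChE activity.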

[7] = biological target: Acetylcholinesterase (Homo sapiens) (UniProt P22303); assay: Acetylcholinesterase (AChE) small molecule antagonists: enzyme-based qHTS assay (AID 1347397; calls by dose curve; note: nearly all actives have a fitted effect of over 55% in size); settings: Potency: AChE enzyme activity inhibition; outcome: AChE enzyme activity inhibition
Procedure, shortened: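 Compound or DMSO vehicle was pin-transferred onto recombinant human AChE (50 mU/mL as dispensed) and left 30 min at room temperature. Acetylthiocholine with DTNB then started the reaction, read colorimetrically 10 min later.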

[8] = biological target: Acetylcholinesterase (Homo sapiens) (UniProt P22303); assay: Acetylcholinesterase (AChE) small molecule antagonists: fluorescence cell-based qHTS assay (AID 1347398; calls by dose curve; note: nearly all actives have a fitted effect of over 50% in size); settings: Potency: AChE activity; outcome: AChE activity
Procedure, shortened: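 Using neuroblastoma SH-SY5Y cells as the enzyme source, test chemicals are preincubated 30 min at 37 C; AChE-driven acetylthiocholine cleavage is then quantified by thiocholine-dependent Thiolite Green fluorescence after 40 min at room temperature.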

[9] = biological target: Acetylcholinesterase (Homo sapiens) (UniProt P22303); assay: Acetylcholinesterase (AChE) small molecule antagonists: enzyme-based qHTS assay with human liver microsomes (AID 1347399; calls by dose curve; note: nearly all actives have a fitted effect of over 60% in size); settings: Potency: qHTS inhibition; outcome: qHTS inhibition
Procedure, shortened: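 Recombinant human AChE (50 mU/mL in the enzyme mix) and human liver microsomes (0.25 mg/mL final) were preincubated with compound and NADPH (0.25 mg/mL final) for 30 min at 37 C. Acetylthiocholine/DTNB was then added; thiocholine was read colorimetrically after 10 min at room temperature.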

[10] = biological target: Cytochrome P450 2D6 (Homo sapiens) (UniProt P10635); assay: Cytochrome P450 Family 2 Subfamily D Member 6 (CYP2D6) small molecule antagonists: luciferase reporter qHTS assay (AID 1671196); note: series mostly up to about 120 µM; nearly all actives have a fitted effect of over 50% in size
Procedure, shortened: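 Chemicals tested for interference with CYP2D6 activity; proluciferin substrate, NADPH regeneration, 1 h at room temperature, luminescent detection.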

[11] = biological target: Cytochrome P450 2C19 (Homo sapiens) (UniProt P33261); assay: Cytochrome P450 Family 2 Subfamily C Member 19 (CYP2C19) small molecule antagonists: luciferase reporter qHTS assay (AID 1671197); note: nearly all actives have a fitted effect of over 65% in size; note: potency is the fitted concentration of half-maximal effect; for activity change, negative = inhibition: series mostly up to about 120 µM
Procedure, shortened: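 CYP2C19 P450-Glo, 1536-well qHTS. Cpd + enzyme/proluciferin substrate 10 min RT; + NADPH regen, 37C 1 h; stop with luciferin detection reagent, 20 min RT, luminescence (RLU). Pos ctrl ketoconazole.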

[12] = biological target: Cytochrome P450 1A2 (Homo sapiens) (UniProt P05177); assay: Cytochrome P450 Family 1 Subfamily A Member 2 (CYP1A2) small molecule antagonists: luciferase reporter qHTS assay (AID 1671199); note: nearly all actives have a fitted effect of over 50% in size; note: potency is the fitted concentration of half-maximal effect; for activity change, negative = inhibition: series mostly up to about 120 µM
Procedure, shortened: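 Read-out is luminescence from luciferin detection reagent (20 min) proportional to CYP1A2 activity; compounds in DMSO preincubated 10 min with enzyme and proluciferin substrate, then NADPH regeneration solution, 1 h, room temperature.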

[13] = biological target: Voltage-gated inwardly rectifying potassium channel KCNH2 (Homo sapiens) (UniProt Q12809); assay: Human Ether-a-go-go-Related Gene (hERG) channel small molecule antagonists: fluorescence cell-based qHTS assay (AID 1671200)
Procedure, shortened: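 hERG-U2OS cells plated overnight at 37 C, loaded with FluxOR II dye 1 h at RT in dark; after 10 min, thallium stimulus added. Fluorescence (480/540 nm) read kinetically for 2 min at 1 s intervals.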

[14] = biological target: Cytochrome P450 3A4 (Homo sapiens) (UniProt P08684); assay: Cytochrome P450 Family 3 Subfamily A Member 4 (CYP3A4) small molecule antagonists: luciferase reporter qHTS assay (AID 1671201); note: nearly all actives have a fitted effect of over 50% in size; note: potency is the fitted concentration of half-maximal effect; for activity change, negative = inhibition: series mostly up to about 120 µM
Procedure, shortened: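 P450-Glo CYP3A4 luminescent assay: compounds preincubated 10 min at room temperature with enzyme and proluciferin substrate, NADPH regeneration added, 1 h room-temperature reaction, stopped with luciferin detection reagent; luminescence read after 20 min. Ketoconazole positive control.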

[15] = biological target: Cytochrome P450 2C9 (Homo sapiens) (UniProt P11712); assay: Cytochrome P450 Family 2 Subfamily C Member 9 (CYP2C9) small molecule antagonists: luciferase reporter qHTS assay (AID 1671198); note: nearly all actives have a fitted effect of over 50% in size; note: potency is the fitted concentration of half-maximal effect; for activity change, negative = inhibition: series mostly up to about 120 µM
Procedure, shortened: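 CYP2C9 activity was measured with a P450-Glo proluciferin substrate. Enzyme–substrate mix was held with compound for 10 min at room temperature, then NADPH regeneration solution was added for 1 h at 37C. Luciferin product was read as luminescence.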

[16] = biological target: Nuclear receptor subfamily 1 group I member 2 (Rattus norvegicus) (UniProt Q9R1A7); assay: Rat pregnane X receptor (rPXR) activation by small molecules, qHTS assay (AID 1346983); settings: rPXR luciferase reporter cells, One-Glo luminescence, 24 h; hits give high values; note: nearly all actives have a fitted effect of over 20% in size
Procedure, shortened: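 Cell-based rPXR luciferase reporter assay, 2,000 cells per well, rested 5hr at 37 C before compound addition in DMSO, then 24 hr at 37 C. One-Glo reagent was added and luminescence read after 30 min at room temperature.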

[17] = biological target: Nuclear receptor subfamily 1 group I member 2 (Homo sapiens) (UniProt O75469); assay: CYP3A4 induction through human pregnane X receptor (PXR) by small molecules, qHTS assay (AID 1346984); note: nearly all actives have a fitted effect of over 40% in size
Procedure, shortened: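 After 24 h at 37C with compound, DPX-2 cells (HepG2, co-transfected PXR response element and CYP3A4 promoter-luciferase) got 3uM final P450-Glo Luciferin-IPA for 3 h; One-Glo luminescence followed.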

[18] = biological target: Nuclear receptor subfamily 1 group I member 2 (Homo sapiens) (UniProt O75469); assay: Human pregnane X receptor (PXR) activation by small molecules, qHTS assay (AID 1346985); note: nearly all actives have a fitted effect of over 40% in size
Procedure, shortened: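 DPX-2 cells (HepG2 co-transfected with a PXR response element and a CYP3A4-promoter luciferase construct) were seeded at 2,000 per well, rested 5 hr at 37C, then exposed to DMSO-dissolved compounds for 24 hr. Activation was read as luciferase luminescence.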
% is set by controls: 0 for no effect and ±100 for the full control effect.

Voltage-gated inwardly rectifying potassium channel KCNH2 (Homo sapiens), sequence (Q12809 whole entry, looked up): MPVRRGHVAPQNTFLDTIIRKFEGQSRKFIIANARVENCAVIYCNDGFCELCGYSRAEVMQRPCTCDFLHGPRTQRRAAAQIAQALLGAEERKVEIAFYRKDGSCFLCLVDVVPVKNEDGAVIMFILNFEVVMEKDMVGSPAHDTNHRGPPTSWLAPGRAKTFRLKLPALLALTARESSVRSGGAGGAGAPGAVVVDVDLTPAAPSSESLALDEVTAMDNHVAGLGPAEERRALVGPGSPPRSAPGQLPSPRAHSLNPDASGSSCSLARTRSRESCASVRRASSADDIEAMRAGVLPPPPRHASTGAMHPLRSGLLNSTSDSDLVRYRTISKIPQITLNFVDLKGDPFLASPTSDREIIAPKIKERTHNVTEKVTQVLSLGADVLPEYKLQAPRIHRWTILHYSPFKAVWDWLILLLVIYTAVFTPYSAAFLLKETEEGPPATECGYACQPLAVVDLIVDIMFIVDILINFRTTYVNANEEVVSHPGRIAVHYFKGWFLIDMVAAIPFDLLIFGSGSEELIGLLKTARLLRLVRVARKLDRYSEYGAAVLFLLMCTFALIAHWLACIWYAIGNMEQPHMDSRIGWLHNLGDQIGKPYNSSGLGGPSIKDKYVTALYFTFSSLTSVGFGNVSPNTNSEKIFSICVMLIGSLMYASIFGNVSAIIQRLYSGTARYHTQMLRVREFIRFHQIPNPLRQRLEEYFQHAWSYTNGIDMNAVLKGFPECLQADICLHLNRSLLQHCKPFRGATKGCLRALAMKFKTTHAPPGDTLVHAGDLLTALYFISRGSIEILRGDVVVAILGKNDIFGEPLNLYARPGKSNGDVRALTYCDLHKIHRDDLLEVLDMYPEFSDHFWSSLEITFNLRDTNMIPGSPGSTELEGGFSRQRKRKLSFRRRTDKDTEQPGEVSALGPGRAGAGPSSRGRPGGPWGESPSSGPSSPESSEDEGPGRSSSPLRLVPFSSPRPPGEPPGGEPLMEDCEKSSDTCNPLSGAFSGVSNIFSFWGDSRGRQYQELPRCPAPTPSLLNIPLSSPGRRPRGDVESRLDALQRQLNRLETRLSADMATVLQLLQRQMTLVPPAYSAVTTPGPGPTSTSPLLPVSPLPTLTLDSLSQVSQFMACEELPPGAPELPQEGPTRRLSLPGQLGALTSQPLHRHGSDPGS
Cytochrome P450 2D6 (Homo sapiens), sequence (P10635 whole entry, looked up): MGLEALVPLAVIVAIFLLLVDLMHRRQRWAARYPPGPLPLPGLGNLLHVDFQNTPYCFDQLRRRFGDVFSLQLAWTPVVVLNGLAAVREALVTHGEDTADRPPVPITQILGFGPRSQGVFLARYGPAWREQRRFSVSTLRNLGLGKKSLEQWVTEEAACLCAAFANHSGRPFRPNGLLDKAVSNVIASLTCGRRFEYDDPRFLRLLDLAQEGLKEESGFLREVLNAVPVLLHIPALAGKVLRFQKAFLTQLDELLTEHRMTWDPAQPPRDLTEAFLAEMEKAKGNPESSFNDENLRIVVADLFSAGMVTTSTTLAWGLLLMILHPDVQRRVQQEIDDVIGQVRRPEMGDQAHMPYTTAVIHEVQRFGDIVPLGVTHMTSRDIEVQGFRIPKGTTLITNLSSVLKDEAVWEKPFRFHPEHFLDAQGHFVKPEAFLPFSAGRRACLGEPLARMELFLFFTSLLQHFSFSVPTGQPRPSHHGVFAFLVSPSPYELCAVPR
Cytochrome P450 3A4 (Homo sapiens), sequence (P08684 whole entry, looked up): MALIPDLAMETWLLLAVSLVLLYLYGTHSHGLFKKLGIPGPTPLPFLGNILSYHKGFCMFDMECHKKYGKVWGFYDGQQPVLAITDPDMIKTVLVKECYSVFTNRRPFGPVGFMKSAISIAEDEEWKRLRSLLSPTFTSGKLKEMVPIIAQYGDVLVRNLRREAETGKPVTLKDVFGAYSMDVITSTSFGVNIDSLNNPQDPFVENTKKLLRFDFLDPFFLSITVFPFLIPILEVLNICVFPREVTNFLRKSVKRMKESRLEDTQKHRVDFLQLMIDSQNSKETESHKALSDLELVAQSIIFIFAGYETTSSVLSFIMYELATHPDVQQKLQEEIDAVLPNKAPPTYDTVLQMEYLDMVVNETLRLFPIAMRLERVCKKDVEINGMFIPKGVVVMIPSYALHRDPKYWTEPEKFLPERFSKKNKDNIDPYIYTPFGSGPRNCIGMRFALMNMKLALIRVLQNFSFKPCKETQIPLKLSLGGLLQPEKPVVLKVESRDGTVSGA
Acetylcholinesterase (Homo sapiens), sequence (P22303 whole entry, looked up): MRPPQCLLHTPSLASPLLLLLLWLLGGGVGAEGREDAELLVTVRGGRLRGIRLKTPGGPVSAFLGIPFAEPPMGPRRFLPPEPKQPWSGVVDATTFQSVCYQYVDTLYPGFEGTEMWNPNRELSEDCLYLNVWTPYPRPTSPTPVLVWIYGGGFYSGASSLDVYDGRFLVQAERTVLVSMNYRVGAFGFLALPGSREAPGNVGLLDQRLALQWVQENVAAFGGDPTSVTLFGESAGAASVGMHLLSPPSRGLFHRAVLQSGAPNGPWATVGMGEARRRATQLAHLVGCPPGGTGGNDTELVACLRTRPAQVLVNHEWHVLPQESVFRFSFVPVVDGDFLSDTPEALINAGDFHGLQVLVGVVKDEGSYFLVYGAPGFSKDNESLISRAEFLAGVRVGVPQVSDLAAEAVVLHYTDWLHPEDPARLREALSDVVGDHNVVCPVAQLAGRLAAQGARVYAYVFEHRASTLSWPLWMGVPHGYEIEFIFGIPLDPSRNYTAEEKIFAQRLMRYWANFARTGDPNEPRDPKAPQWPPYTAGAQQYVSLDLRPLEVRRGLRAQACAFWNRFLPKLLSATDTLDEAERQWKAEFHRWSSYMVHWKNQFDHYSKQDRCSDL
Cytochrome P450 1A2 (Homo sapiens), sequence (P05177 whole entry, looked up): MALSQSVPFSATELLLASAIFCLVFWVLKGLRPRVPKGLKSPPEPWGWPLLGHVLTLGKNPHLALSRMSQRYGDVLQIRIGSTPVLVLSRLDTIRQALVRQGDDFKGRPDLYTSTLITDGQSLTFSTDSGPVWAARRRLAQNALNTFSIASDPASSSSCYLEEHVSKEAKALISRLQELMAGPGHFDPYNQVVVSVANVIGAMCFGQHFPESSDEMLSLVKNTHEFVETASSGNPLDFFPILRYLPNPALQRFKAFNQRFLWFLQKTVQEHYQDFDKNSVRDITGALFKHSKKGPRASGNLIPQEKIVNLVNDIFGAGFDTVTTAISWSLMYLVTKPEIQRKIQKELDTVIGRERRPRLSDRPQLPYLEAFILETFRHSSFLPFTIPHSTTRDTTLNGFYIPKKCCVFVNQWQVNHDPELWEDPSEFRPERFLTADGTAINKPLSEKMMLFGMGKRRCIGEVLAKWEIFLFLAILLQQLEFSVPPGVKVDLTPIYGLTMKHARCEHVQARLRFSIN
Cytochrome P450 2C19 (Homo sapiens), sequence (P33261 whole entry, looked up): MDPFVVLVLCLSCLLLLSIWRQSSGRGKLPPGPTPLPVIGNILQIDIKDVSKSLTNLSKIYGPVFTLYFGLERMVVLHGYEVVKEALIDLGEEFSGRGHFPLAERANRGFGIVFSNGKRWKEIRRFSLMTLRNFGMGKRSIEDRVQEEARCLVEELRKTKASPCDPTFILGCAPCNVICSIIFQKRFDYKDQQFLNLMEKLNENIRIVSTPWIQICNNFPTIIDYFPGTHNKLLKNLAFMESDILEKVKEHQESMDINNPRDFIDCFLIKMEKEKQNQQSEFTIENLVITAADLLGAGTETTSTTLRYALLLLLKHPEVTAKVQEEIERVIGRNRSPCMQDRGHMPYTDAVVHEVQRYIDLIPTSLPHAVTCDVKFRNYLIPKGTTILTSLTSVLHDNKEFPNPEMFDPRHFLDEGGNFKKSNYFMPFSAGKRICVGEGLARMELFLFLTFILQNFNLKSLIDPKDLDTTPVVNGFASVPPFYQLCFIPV
Nuclear receptor subfamily 1 group I member 2 (Homo sapiens), sequence (O75469 whole entry, looked up): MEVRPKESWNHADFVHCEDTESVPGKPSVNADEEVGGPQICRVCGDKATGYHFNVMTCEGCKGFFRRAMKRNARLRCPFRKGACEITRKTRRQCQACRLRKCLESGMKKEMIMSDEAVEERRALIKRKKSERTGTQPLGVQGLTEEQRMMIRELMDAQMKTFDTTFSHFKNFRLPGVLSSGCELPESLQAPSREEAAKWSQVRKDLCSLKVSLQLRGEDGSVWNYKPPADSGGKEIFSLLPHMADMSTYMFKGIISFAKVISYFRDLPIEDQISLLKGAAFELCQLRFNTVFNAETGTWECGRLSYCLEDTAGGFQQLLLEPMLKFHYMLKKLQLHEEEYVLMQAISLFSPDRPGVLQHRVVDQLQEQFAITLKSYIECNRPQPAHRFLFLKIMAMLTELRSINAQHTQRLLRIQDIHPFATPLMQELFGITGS
Cytochrome P450 2C9 (Homo sapiens), sequence (P11712 whole entry, looked up): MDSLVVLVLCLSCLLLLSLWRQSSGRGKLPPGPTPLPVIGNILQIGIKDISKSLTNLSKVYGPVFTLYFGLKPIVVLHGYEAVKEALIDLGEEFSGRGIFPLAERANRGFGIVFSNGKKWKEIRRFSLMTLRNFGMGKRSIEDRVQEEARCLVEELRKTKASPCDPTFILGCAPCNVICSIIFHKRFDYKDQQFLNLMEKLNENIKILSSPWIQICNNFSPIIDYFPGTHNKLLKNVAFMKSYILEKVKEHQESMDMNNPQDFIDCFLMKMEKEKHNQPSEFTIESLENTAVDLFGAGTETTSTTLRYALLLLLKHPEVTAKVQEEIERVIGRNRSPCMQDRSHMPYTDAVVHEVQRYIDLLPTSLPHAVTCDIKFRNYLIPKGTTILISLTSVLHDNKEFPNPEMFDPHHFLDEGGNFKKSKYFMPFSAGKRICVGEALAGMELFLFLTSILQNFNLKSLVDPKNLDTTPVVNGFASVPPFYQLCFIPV

CC(C)C(C)(N)C#N (stereo not drawn)
inactive: Potency [1] | outcome [2] | outcome [3] | Potency [4] | Potency [5] | Potency [6] | Potency [7] | Potency [8] | Potency [9] | Potency [10] | Potency [11] | Potency [12] | Potency [13] | Potency [14]

CC(O)CCl (stereo not drawn)
inactive: Potency [1] | outcome [2] | outcome [3] | Potency [4] | Potency [5] | Potency [6] | Potency [7] | Potency [9] | Potency [10] | Potency [11] | Potency [15] | Potency [13]

CC(=O)OCC1=C(C(=O)O)N2C(=O)[C@@H](N)[C@H]2SC1
active: Potency [11] 15.1 µM | Potency [12] 12 µM
inactive: activity change, negative = cytotoxicity [1] 0.727% [at 19 µM] | caspase activation [2] 0.281% [at 19 µM] | caspase-3/7 activation [3] 0.439% [at 19 µM] | activity change, negative = cytotoxicity [4] -1.33% [at 19 µM] | activation [5] -3.67% [at 19 µM] | max activation [16] 4.87% | Potency [17] | Potency [18] | activity, negative = inhibition [6] 1.78% [at 23.6 µM] | activity change, negative = inhibition [7] -2.73% [at 23.6 µM] | activity change, negative = inhibition [8] -12.7% [at 23.8 µM] | activity change, negative = inhibition [9] -11.4% [at 23.6 µM] | activity change, negative = inhibition [13] 0.177% [at 15.8 µM] | activity change, negative = inhibition [14] -8.01% [at 23.6 µM]

CCOP(=S)(OCC)SCCl
inactive: Potency [1] | outcome [2] | outcome [3] | Potency [4] | Potency [5] | Potency [6] | Potency [7] | Potency [8] | Potency [9] | Potency [13]
active: Potency [11] 35.6 µM | Potency [15] 14.2 µM | Potency [12] 25.2 µM | Potency [14] 11.2 µM

CCCCCCCCBr
inactive: Potency [1] | outcome [2] | outcome [3] | Potency [4] | Potency [5] | Potency [6] | Potency [7] | Potency [8] | Potency [9] | Potency [10] | Potency [13] | Potency [14]
